Several values for one entry are separate records, joined by “and”; a condition that tells them apart may be missing. Identical values can stand only once. Inconclusive results are not listed. Activity calls are given as the source filed them. Unless noted, calls follow the shape of the dose curve; as a rule, active = well fitted curve in the direction sought with a large enough effect; inconclusive = small, poorly fitted or top-dose-only effect, or another doubt; inactive = no such curve, though single readings can be large; an effect the other way counts as inactive or inconclusive.
Experiments:
[1] = qHTS assay for small molecule antagonists of the retinoid-related orphan receptor gamma (ROR-gamma) signaling pathway - cell viability counter screen (AID 720652; active = well fitted curve in the direction sought with a large enough effect in the repeat runs; an effect the other way counts as inactive or inconclusive;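 also: compound exposure lasted 16 hr before ATP read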; also: potency is read from the fitted curve at half-maximal effect); conditions: RORgamma reporter cell line viability counter screen; series mostly up to 92.2 µM
How it was run: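 Cytotoxicity counter screen: intracellular ATP (CellTiter-Glo luminescence) measured in the doxycycline-induced CHO RORE-luciferase reporter line after 16 hr compound exposure at 37 C, 5% CO2.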

[2] = qHTS assay for small molecule agonists of the antioxidant response element (ARE) signaling pathway measured by Nrf2-dependant transcriptional activity - cell viability counter screen (AID 720653; active = well fitted curve in the direction sought with a large enough effect in the repeat runs; an effect the other way counts as inactive or inconclusive; also: potency is read from the fitted curve at half-maximal effect; as to max response: % is scaled to controls: 0 for no effect and ±100 for the full control effect); conditions: ARE-bla HepG2 viability, CellTiter-Glo ATP luminescence, 16 h; max response: stronger effect = lower value
How it was run: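 ARE-bla HepG2 cells treated with compounds for 16 h at 37C; this counter screen measures viability as intracellular ATP by CellTiter-Glo luminescence after 30 min at room temperature.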

[3] = qHTS assay for cell viability of HEK293 cells (AID 743288); conditions: ATP luminescence (CellTiter-Glo), 18 h; max response: stronger effect = lower value; also: nearly all actives have a fitted effect of over 50% in size; also: potency is read from the fitted curve at half-maximal effect; as to max response: % is scaled to controls: 0 for no effect and ±100 for the full control effect
How it was run: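 Steps: plate 2,000 parental HEK293 cells per well; incubate ≥5 h, 37 C; add compounds in DMSO; incubate 18 h, 37 C; add CellTiter-Glo; wait 30 min at room temperature; read luminescence.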

[4] = qHTS assay for cell viability of the p53RE-bla HCT-116 cell line (AID 743292); conditions: p53RE-bla HCT-116 viability, ATP luminescence, 16 h; series mostly up to 95 µM; also: nearly all actives have a fitted effect of over 55% in size; also: potency is read from the fitted curve at half-maximal effect
How it was run: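 ATP-based luminescence, 16 h compound exposure at 37 C, p53RE-bla HCT-116 cells at 4,000/well.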

[5] = qHTS Assay for Identifying Gametocytocidal Compounds (AID 743244); also: potency is read from the fitted curve at half-maximal effect;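 as to max response: % is scaled to controls: 0 for no effect and ±100 for the full control effect; actives lower the fluorescent signal which means gametocytes are killed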; conditions: P. falciparum 3D7 stage III-V gametocytes, alamarBlue, 72 h; max response: stronger effect = lower value
How it was run: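 P. falciparum 3D7 stage III–V gametocytes (20,000 cells/well) were exposed to compounds for 72 h at 37 °C, 5% CO2. AlamarBlue was then added for 24 h; decreased resorufin fluorescence (Ex 525/Em 598 nm) indicated loss of viability.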

[6] = biological target: T1, Hexokinase-4 (Homo sapiens) + Glucokinase regulatory protein (Homo sapiens) (UniProt P35557+Q14397); test: qHTS assay for inhibitors of recombinant human GCK-GKRP interaction: Diaphorase-coupled assay (AID 743205); conditions: G6PDH/diaphorase resorufin fluorescence; series mostly up to 57.5 µM
T1 sequence (P35557 whole entry, looked up): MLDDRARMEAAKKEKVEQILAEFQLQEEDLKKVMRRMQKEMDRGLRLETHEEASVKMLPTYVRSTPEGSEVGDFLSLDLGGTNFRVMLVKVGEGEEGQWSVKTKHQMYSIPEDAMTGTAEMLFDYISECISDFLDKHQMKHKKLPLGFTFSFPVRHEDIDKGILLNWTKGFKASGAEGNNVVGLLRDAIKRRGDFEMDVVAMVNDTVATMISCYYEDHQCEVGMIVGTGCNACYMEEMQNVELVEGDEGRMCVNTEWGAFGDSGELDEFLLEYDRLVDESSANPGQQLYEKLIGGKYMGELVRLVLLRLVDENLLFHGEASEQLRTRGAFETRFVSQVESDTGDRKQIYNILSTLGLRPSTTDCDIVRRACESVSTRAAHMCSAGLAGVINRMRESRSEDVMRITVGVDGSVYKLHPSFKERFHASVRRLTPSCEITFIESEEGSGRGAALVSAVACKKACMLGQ
T1 sequence (Q14397 whole entry, looked up): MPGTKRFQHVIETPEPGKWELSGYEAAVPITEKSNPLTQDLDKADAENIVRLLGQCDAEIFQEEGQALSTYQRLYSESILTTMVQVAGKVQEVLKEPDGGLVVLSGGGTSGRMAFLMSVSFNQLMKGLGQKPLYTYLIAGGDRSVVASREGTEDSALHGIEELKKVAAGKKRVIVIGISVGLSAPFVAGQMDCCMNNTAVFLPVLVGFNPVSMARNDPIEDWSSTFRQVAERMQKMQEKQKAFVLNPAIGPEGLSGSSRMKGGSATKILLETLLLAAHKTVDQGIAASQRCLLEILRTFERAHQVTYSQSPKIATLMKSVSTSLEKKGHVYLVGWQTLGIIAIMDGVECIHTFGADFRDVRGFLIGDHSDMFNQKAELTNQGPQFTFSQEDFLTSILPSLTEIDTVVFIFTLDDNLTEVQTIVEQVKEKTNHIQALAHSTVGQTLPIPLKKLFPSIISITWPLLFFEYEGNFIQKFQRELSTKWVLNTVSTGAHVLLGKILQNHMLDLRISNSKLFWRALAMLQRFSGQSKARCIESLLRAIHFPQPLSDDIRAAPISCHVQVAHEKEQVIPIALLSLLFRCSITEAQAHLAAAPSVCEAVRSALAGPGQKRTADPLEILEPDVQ
How it was run: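 Compounds pre-incubated 20 min with substrate, then 10 nM GST-GCK with 10 nM FLAG-GKRP added. GCK activity coupled via G6PDH and diaphorase to resorufin (5 mM glucose, 0.4 mM ATP, 0.15 mM NADP+, pH 7.6), read kinetically over 30 minutes at Ex 525/Em 590 nm.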

[7] = biological target: T1, Hexokinase-4 (Homo sapiens) + Glucokinase regulatory protein (Homo sapiens); test: qHTS assay for inhibitors of recombinant human GCK-GKRP interaction: ADP-Glo assay (AID 743206); conditions: ADP-Glo luminescence, 60 min, 0% = vehicle-only wells with enzyme present; series mostly up to 76.9 µM;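 also: plate controls were DMSO plus enzyme for no effect and no enzyme for full effect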
How it was run: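 Pin-transferred compounds meet a 15 nM GST-GCK/15 nM FLAG-GKRP/2 uM S6P mix (dispense concentrations). ATP is then added to 0.4 mM final with 5 mM glucose, and the reaction runs 60 min at room temperature. ADP is quantified luminescently.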

[8] = biological target: T1, Hexokinase-4 (Homo sapiens) + Glucokinase regulatory protein (Homo sapiens); test: qHTS assay for inhibitors of recombinant human GCK-GKRP interaction: HTRF assay (AID 743207); conditions: recombinant GCK-GKRP HTRF binding, 60 min; series mostly up to 57.5 µM;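 also: 0% = DMSO with GCK present and -100% = DMSO wells lacking GCK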
How it was run: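 HTRF binding of 5 nM GST-GCK and 5 nM FLAG-GKRP with 2 uM S6P in pH 7.1 Hepes buffer (MgCl2, KCl, DTT, Tween 20, BSA). Anti-FLAG XL665 and anti-GST donor added, 60 min at room temperature; 665/615 nm read, normalized to with- and without-GCK controls.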

COc1ccc2c(c1OC)C(=O)OC2C1c2cc3c(cc2CCN1C)OCO3 (configuration not stated)
inactive: Potency [1] | max response [2] -15.1% | max response [3] -5.26% | Potency [4]

O=C1C[C@@H]2OCC=C3CN4CC[C@]56c7ccccc7N1[C@H]5[C@H]2[C@H]3C[C@H]46
inactive: max response [2] -11.2% | max response [5] 1.95% | max response [3] -21.9% | Potency [4]

COCC(C)N(C(=O)CCl)c1c(C)csc1C (configuration not stated)
inactive: max response [2] -1.95% | max response [5] -1.03% | max response [3] -15.8% | Potency [4]

S=C=S
inactive: Potency [1] | max response [2] -6.45% | max response [5] -5.35% | max response [3] -4.58% | Potency [4]

CC(C)CCON=O
inactive: Potency [1] | max response [2] 1.97% | max response [5] -1.81% | max response [3] -5.29% | Potency [4]

O=CC=O
inactive: Potency [1] | max response [2] 0.354% | max response [3] -6.19% | Potency [4]

ClC=C(Cl)Cl
inactive: Potency [1] | max response [2] -6.12% and -5.8% | max response [5] -0.112% | max response [3] 5.41% and -9.88% | Potency [4]

Oc1cc(Cl)c(Cl)cc1Cl
inactive: Potency [1] | max response [2] 4.14% and 5.09% | max response [5] 4.45% | max response [3] -2.85% and 0.876% | Potency [4]

C[CH2][Hg][S]c1ccccc1C(=O)O
active: Potency [2] 44.7 µM | Potency [5] 1.41 µM | Potency [3] 50.1 µM | Potency [4] 15.8 µM

O=C(NCNC(=O)NC1C(=O)NC(=O)N1CO)NC1C(=O)NC(=O)N1CO (configuration not stated)
inactive: max response [2] 1.81% | max response [5] 20.5% | max response [3] -3.93% | Potency [4]

C[C@H]1CC[C@@H]2[C@@H](C)[C@H]3[C@H](C[C@H]4[C@@H]5CC=C6CC(O[C@@H]7O[C@H](CO)[C@H](O)[C@H](O[C@@H]8O[C@H](CO)[C@@H](O)[C@H](O)[C@H]8O)[C@H]7O[C@H]7O[C@@H](C)[C@H](O)[C@@H](O)[C@H]7O)CC[C@]6(C)[C@H]5CC[C@]34C)N2C1 (some centres not stated)
active: Potency [1] 18.8 µM | Potency [2] 44.7 µM | Potency [3] 12.6 µM | Potency [4] 70.8 µM
inactive: max response [5] -0.257%

O=C1C=CC(=O)C=C1
inactive: Potency [6] | outcome [7] | outcome [8] | max response [5] 4.21% | Potency [4]
active: Potency [1] 26.6 µM

O=C(O)C(Cl)(Cl)Cl
inactive: Potency [1] | max response [2] -1.81% and -2.86% | max response [3] 7.06% and 1.52% | Potency [4]

CC[C@H](C)[C@H]1O[C@]2(C=C[C@@H]1C)C[C@@H]1C[C@@H](C/C=C(\C)[C@@H](O[C@H]3C[C@H](OC)[C@@H](O[C@H]4C[C@H](OC)[C@@H](O)[C@H](C)O4)[C@H](C)O3)[C@@H](C)/C=C/C=C3\CO[C@@H]4[C@H](O)C(C)=C[C@@H](C(=O)O1)[C@]34O)O2
inactive: max response [5] -7.27%
active: Potency [2] 39.8 µM

O=[N+]([O-])c1ccc(F)c([N+](=O)[O-])c1
active: Potency [1] 59.6 µM
inactive: max response [2] -6.71% | max response [5] 6.65% | Potency [4]

C=CCN=C=S
inactive: max response [2] 9.92% | max response [5] -13.2% | max response [3] -7.74% | Potency [4]

COC1=CC(=O)O[C@@H](/C=C/c2ccccc2)C1
inactive: Potency [1] | max response [2] 4.02% | max response [3] -13.6% | Potency [4]

ClC1C(Cl)C(Cl)C(Cl)C(Cl)C1Cl (configuration not stated)
inactive: max response [2] -5.28% [middle of 4 runs] | max response [5] 4.65% | max response [3] -11% [middle of 4 runs] | Potency [4]

O=C(O)c1cc[c]([Hg][Cl])cc1
inactive: max response [2] 8.27% | Potency [6] | outcome [7] | outcome [8] | max response [3] -11.9% | Potency [4]

C[C@]12CCC(=O)C[C@@H]1CC[C@@H]1[C@@H]2CC[C@]2(C)[C@@H](O)CC[C@@H]12
inactive: Potency [1] | max response [2] -16.7% and -5.79% | max response [5] 17.9% | max response [3] -9.61% and -12.6% | Potency [4]

Clc1ccccc1Cl
inactive: Potency [1] | max response [2] 1.42% | max response [5] 10.6% | max response [3] 2.94% | Potency [4]

CCOP(=O)(OCC)O/C(=C/Cl)c1ccc(Cl)cc1Cl
inactive: max response [2] -18.8% and -8.15% | max response [5] -0.665% | max response [3] -28.5% and -27.3% | Potency [4]
